These results are taken from PubChem BioAssay (NCI).

The panel holds about 83,000 compounds, 20% with a hit somewhere; the sample as a whole holds those more often.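 Growth was measured after 48 h exposure to one concentration of compound in 96-well plates. Values under 10 count as active.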 The source made the active and inactive calls.

The test system of the test is HOP-62 NSCLC. Nature of the test: NCI-60 one-dose screen, 48 h (100 = growth as untreated, 0 = no growth, -100 = all killed). The settings on record: 10 µM unless noted.
Consider `COc1cc(C2CC(c3cc(OC)c(OC)c(OC)c3)=NN2C(C)=O)ccc1OCc1ccccc1` (centres undefined), for which the growth is 70.2% (inactive).

For `Cc1cc(N=C2NC(=O)CS2)n[nH]1`, the growth was 116% (inactive). `C=C1CC[C@@H]2[C@]3(C)COC(c4cn[nH]c4-c4ccc(OC)cc4)O[C@@H]3CC[C@@]2(C)[C@@H]1C/C=C1/C(=O)OCC1O` (some centres undefined): the growth was -56.9% (active). `COc1cc2c(c(OC)c1OC)C(=O)CC(c1cccc(NC(=O)c3cc(N)ccc3Cl)c1)O2` (centres undefined): the growth was 77.3% (inactive).

As to `O=C(N=Nc1c(O)[nH]c2ccc(Cl)cc12)c1ccc2nc(-c3ccccc3)[nH]c2c1`, the growth is 81.3% (inactive). With `CNC(=O)c1cc(Oc2ccc3nc(NC(=O)Nc4cccc(OC(F)(F)F)c4)sc3c2)ccn1`, the growth is -71.7% (active).

Regarding `COc1cc2c(c(OC)c1OC)C(=O)CC(c1cccc(NC(=O)c3cc([N+](=O)[O-])ccc3Cl)c1)O2` (centres undefined), the growth was 43% (inactive). Under `COc1ccc(C2=NN(C(C)=O)C(c3ccc(OCc4ccc(Cl)cc4)c(OC)c3)C2)cc1OC` (centres undefined) stands 76.2% (inactive); under `COc1ccc2cc([C@H](C)C(=O)N/N=C/c3ccc(Br)cc3)ccc2c1`, 90.1% (inactive); under `CCCCCCCCc1ccc(C(=O)Nc2ccc(C)cc2C(=O)O)cc1C`, 96.2% (inactive). Take `CSc1ccccc1NC(=O)c1ccc2nn(/C(C#N)=C/c3ccccn3)nc2c1`: the growth was 0.554% (active).

In the case of `COCOc1ccc2c(=O)c(C)c(C(=O)N[C@@H](Cc3ccccc3)C(O)C(=O)NCCc3ccc(OC)cc3)oc2c1` (some centres undefined), the growth is 106% (inactive). On to `CSc1ccc(C(=O)Nc2ccc3nnn(/C(C#N)=C/c4ccccn4)c3c2)cc1`, for which the growth is -5.88% (active). In the case of `COc1ccc(NC(=O)Cn2c(/C=C/c3cccc([N+](=O)[O-])c3)nc3ccccc3c2=O)cc1` it was 40.9% (inactive). In the case of `CC1(C)CC[C@]2(C(=O)Nc3ccc(Br)cc3)CC[C@]3(C)C(=CCC4[C@@]5(C)C[C@@H](O)[C@H](O)[C@@](C)(CO)C5CC[C@]43C)C2C1` (some centres undefined) it was 5.6% (active); in that of `N#Cc1c(-c2cccc(Cl)c2Cl)cc(-c2c[nH]c3ccccc23)[nH]c1=O`, 80.1% (inactive). As for `O=c1onc(-c2cc3ccccc3nc2Cl)n1-c1cccc2ccccc12`, the growth was 55.6% (inactive). For the compound `CCN(CC)CCOc1ccc(Nc2ncc3cc(-c4ccc(O)c(C#N)c4)c(=O)n(C)c3n2)cc1`, the growth is 91.1% (inactive). With `Cc1ccc(NC(=O)[C@]23CCC(C)(C)CC2C2=CCC4[C@@]5(C)C[C@@H](O)[C@H](O)[C@@](C)(CO)C5CC[C@@]4(C)[C@]2(C)CC3)cc1` (some centres undefined), the growth was 47.2% (inactive). Consider `N#Cc1c(NCc2ccccc2)n[nH]c1Nc1ccccc1`, for which the growth is 88.9% (inactive). Consider `CCCSc1nc(NCCc2c[nH]c3ccccc23)c(C#N)c(-c2ccc(OC)cc2)n1`, for which the growth is 64.5% (inactive).

As for `O=C(NNc1ccccc1)n1c(=O)c2ccccc2c(=O)n1-c1ccccc1`, the growth is 90.7% (inactive).

As to `COc1cc(C2CC(c3cc(OC)c(OC)c(OC)c3)=NN2C(C)=O)ccc1OCc1ccc(F)cc1` (centres undefined), the growth is 74.2% (inactive). Consider `CN1CCN(Cc2ccc(C(=O)Nc3cccc(C#Cc4cccc5[nH]nc(N)c45)c3)cc2C(F)(F)F)CC1`, for which the growth is -90.1% (active).

On to `COc1ccc(C(=O)/C=C/c2cccc3ccccc23)cc1S(N)(=O)=O`, for which the growth was 18.2% (inactive). Regarding `O=C(/C=C/c1ccc(O)c(O)c1)NC1CCOC1O` (centres undefined), the growth was 101% (inactive). In the case of `C=C1CCC2C3(C)COC(c4ccccc4F)OC3CCC2(C)C1CC(O)C1=CCOC1=O` (centres undefined) it was 88.2% (inactive); in that of `COc1cc(/C=C/C(=O)c2ccc(C)cc2)ccc1Oc1nc(Nc2ccc(F)cc2)nc(N(C)C)n1`, 86.4% (inactive). For `COc1cc2oc(-c3cccc(C(=O)Nc4ccc(Cl)cc4)c3)cc(=O)c2c(OCCNC(=O)[C@@H](N)CCC(=O)O)c1OC`, the growth is 81.9% (inactive). In the case of `C=C1CCC2C3(C)COC(c4ccc(F)cc4)OC3CCC2(C)C1CC(O)C1=CCOC1=O` (centres undefined), the growth was 81.7% (inactive).

`Cc1ccc(C(SCCNCc2cc(N(C)C)ccn2)(c2ccccc2)c2ccccc2)cc1`: the growth was -1.31% (active). With `COc1ccc(-c2c(Nn3cnnn3)no[n+]2[O-])cc1`, the growth was 75.2% (inactive). On to `CC1=C(C(=O)c2ccccc2)C(c2cccc3ccccc23)n2c(nc3ccccc32)N1` (centres undefined), for which the growth was 40.4% (inactive).

In the case of `CC1(C)CC[C@]2(C(=O)Nc3ccccc3)CC[C@]3(C)C(=CCC4[C@@]5(C)C[C@@H](O)[C@H](O)[C@@](C)(CO)C5CC[C@]43C)C2C1` (some centres undefined), the growth is 75.3% (inactive).
